Reference: PubChem BioAssay (Tox21)
Inconclusive results are not listed. A number with no mark means an inactive call. The source made the active and inactive calls. The call rests on the fitted dose curve; in most records, active means well fitted cell-killing curve with a large enough effect in the repeat runs; inconclusive means weak or mixed curves, or effect the other way; inactive means flat fitted curve, though single readings scatter.

Assay: Nuclear factor erythroid 2-related factor 2/antioxidant responsive element (Nrf2/ARE) small molecule agonists: qHTS cell viability counter screen in human keratinocytes (AID 1919968); further: nearly all actives have a fitted effect of over 55% in size
Conditions: KeratinoSens HaCaT ARE cells viability, CellTiter-Fluor, 24 h; series mostly up to 92.4 µM; activity change, negative = cytotoxicity: at the top concentration
From the text: U.S. Tox21 Program National Center for Advancing Translational Sciences [NCATS] Division of Preclinical Innovation [DPI] U.S. Environmental Protection Agency [EPA] National Institutes of Environmental Health Sciences [NIEHS] National Toxicology Program [NTP] U.S. Food and Drug Administration [FDA] Tox21 Assay Overview: Oxidative stress has been implicated in the pathogenesis of a variety of diseases ranging from cancer to neurodegeneration. The antioxidant response element (ARE) signaling pathway plays an important role in the amelioration of oxidative stress. The KeratinoSens (Givaudan, Switzerland) is an in vitro test method which quantifies luciferase induction as a measure of activation of Keap1-Nrf2-antioxidationt/electrophile response element (ARE) dependant pathway in HaCaT human keratinocytes stably transfected with a selectable plasmid. The KeratinoSens assay is a cell-based assay with a reporter cell line to detect potential skin sensitizers by their ability to induce the Nrf2/ARE-response. The activation of the report gene under culture conditions can be detected by ONE-Glo Luciferase Assay System (Promega, Madison, WI). This cell line has been used to screen the Tox21 10K compound library to identify agonists that induce oxidative stress. The cytotoxicity of the Tox21 compound library against the KS-ARE cell line was tested in parallel by measuring the cell viability using CellTiter- Fluor assay system (Promega, Madison, WI) in the same wells.
Tox21 Assay Protocol Summary: HaCaT derived cell line KeratinoSens were dispensed at 1,500 cells/5uL/well in 1536-well white wall/solid bottom plates using a Multidrop Combi (ThermoFisher Scientific, Waltham, MA) dispenser. After the assay plates were incubated at 37 C/5% CO2 for 5 h, 23 nL of compounds dissolved in DMSO, positive controls or DMSO only was transferred to the assay plate by a pintool workstation (Kalypsys, San Diego, CA). The plates were incubated at 37 C/5% CO2 for 23 h, followed by addition of 1uL/well of CellTiter-Fluor reagent into the assay plates using a Flying Reagent Dispenser (Aurora Discovery, San Diego, CA) for cell viability readout that measures cytotoxicity. After 1 h incubation at 37 C/5% CO2 the fluorescence intensity was measured using a ViewLux (PerkinElmer, Shelton, CT) plate reader.
On the % scale 0 is the no-effect control and ±100 the full control effect; potency means the concentration at half of the fitted maximal effect.

Row | Compound | activity change, negative = cytotoxicity | Potency
1 | CCN(CC)CCOC(=O)C(c1ccccc1)C1CCCCC1 (stereo not given) | -16.9% [at 42.5 µM] | –
2 | [Cl][Bi]([Cl])([c]1ccccc1)([c]1ccccc1)[c]1ccccc1 | – | 6.08 µM (active)
3 | NC1=NCC2c3ccccc3Cc3ccccc3N12 (stereo not given) | -6.36% [at 42.5 µM] | –
4 | Cc1cccc(NC(=S)N(C)C)c1 | 0.513% | –
5 | CCC[Si](OC)(OC)OC | -2.8% | –
6 | Cc1cccc2c1cc1ccc3cccc4ccc2c1c34 | 5.51% | –
7 | CCNC(=O)/C=C/c1cccc(Br)c1 | 8.35% [at 42.5 µM] | –
8 | CC(Cc1cccc(C(F)(F)F)c1)NCCOC(=O)c1ccccc1 (stereo not given) | -9.22% [at 42.5 µM] | –
9 | CC(C)(O)c1ccc(C(C)(C)O)cc1 | 1.29% | –
10 | CC(COc1ccccc1)NN (stereo not given) | -3.78% [at 42.5 µM] | –
11 | CC1CCN(CCCC(=O)c2ccc(F)cc2)CC1 | -0.195% [at 42.5 µM] | –
12 | Cc1nc(N)nc(N)c1-c1ccc(Cl)c(Cl)c1 | 0.187% [at 42.5 µM] | –
13 | Cc1ccc(O)c2ncccc12 | – | 2.66 µM (active)
14 | CCCCNCCCC | 0.396% | –
15 | CC(=O)c1c(C)c([N+](=O)[O-])c(C(C)(C)C)c([N+](=O)[O-])c1C | 10.3% | –
16 | O=Cc1ccccc1S(=O)(=O)O | -0.302% | –
17 | CC1=CCCC(C)(C)C12CCC(C)O2 (stereo not given) | -5% | –
18 | NC(CCC(=O)O)C(=O)O (stereo not given) | 0.99% | –
19 | C/C=C1\C(=O)C[C@H]2[C@@H]3CCC4=CC(=O)CC[C@]4(C)[C@H]3CC[C@]12C | 9.8% [at 42.5 µM] | –
20 | NC(=O)N(O)[C@@H]1COc2cc(OCc3ccccc3)ccc21 | 2.44% | –

Row | Compound | activity change, negative = cytotoxicity | Potency
21 | CCCCNc1cc(C(=O)O)cc(S(N)(=O)=O)c1Oc1ccccc1 | 0.926% [at 42.5 µM] | –
22 | Cc1cccc(C)c1NC(=O)CN(CC(=O)O)CC(=O)O | 0.192% [at 42.5 µM] | –
23 | CNC(=S)NN | – | 12.2 µM (active)
24 | Cc1cc(O)c2c(O)c3c(O)cccc3cc2c1 | -15.1% [at 42.5 µM] | –
25 | NC1(c2ccc(-c3nc4ccn5c(=O)[nH]nc5c4cc3-c3ccccc3)cc2)CCC1 | – | 29.8 µM (active)
26 | CC(C)NCC(O)COc1cccc2[nH]ccc12 (stereo not given) | 0.448% [at 42.5 µM] | –
27 | CC1=CC(C)C(C=O)C(C)C1 (stereo not given) | 0.488% | –
28 | C=CCCC(=O)O | -3.35% | –
29 | CC(CC(=O)Cl)CC(C)(C)C (stereo not given) | 0.663% | –
30 | CCCCC(CC)CNCC(CC)CCCC (stereo not given) | 0.0475% | –
31 | Cc1cc(C)c(C)c(C)c1 | 2.48% | –
32 | O=C(O)CCCCCCCCCCCBr | 4.43% | –
33 | CC(=O)OC(C)OC(C)=O | 4.77% | –
34 | O=C(O)CN(CCOCCOCCN(CC(=O)O)CC(=O)O)CC(=O)O | -7.96% [at 0.349 µM] | –
35 | CCCCC(CC)C(=O)OCCOCCOCCOCCOC(=O)C(CC)CCCC (stereo not given) | 4.76% | –
36 | CCCCCCCCCCCCCCC[C@H](O)[C@@H](N)CO | 1.51% [at 42.5 µM] | –
37 | COC(=O)CC(C)=O | 4.04% | –
38 | CCOc1ccc(NS(=O)(=O)c2ccc(N)cc2)nn1 | 0.487% [at 42.5 µM] | –
39 | CC(C)(C)C1=CC(=O)C=C(C(C)(C)C)C1=O | -1.26% | –
40 | Nc1nc(N)c2nc(CNc3ccc(C(=O)N[C@@H](CCC(=O)O)C(=O)O)cc3)cnc2n1 | 14.3% | –
